# Screening results: PubChem, National Center for Advancing Translational Sciences (NCATS)
# RGS4 inh: inhibitors of human regulator of G protein signaling 4 | P49798 | Transcreener GDP fluorescence polarization, RGS4-accelerated GTP hydrolysis | Potency, µM (doses to about 114 µM), without a hit: top-dose activity change, negative = inhibition, usual class: inhibitors | actives 0.039% (n = 390,000) | AID 504845; note: potency is the fitted concentration of half-maximal effect; % is set by controls: 0 for no effect and ±100 for the full control effect; nearly all actives have a fitted effect of over 75% in size
# Target sequence (P49798 whole entry, looked up): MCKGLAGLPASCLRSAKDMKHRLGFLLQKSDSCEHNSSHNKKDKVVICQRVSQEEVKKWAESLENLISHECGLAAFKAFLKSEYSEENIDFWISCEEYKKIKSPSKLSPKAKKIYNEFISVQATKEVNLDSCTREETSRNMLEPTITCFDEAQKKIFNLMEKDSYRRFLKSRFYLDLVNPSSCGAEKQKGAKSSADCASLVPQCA
#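 MLSMR compounds (23 nl, pin-transferred) preincubated 10 min at room temperature with a 500nM (2x) first reagent, then RGS4 at 900nM (2x) plus Transcreener GDP mix added; fluorescence polarization (620/688 nm) read before and after 90 min at 30 °C.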
# p53 reactivator: mutant p53 re-activation in reporter cells; AID 504706; actives 0.063% (n = 320,000); Potency, µM (highest dose often 92.2 µM), for inactives: at the top dose activity change, positive = activation, most hits filed as activators; H1299 p53-A138V BP100-luciferase reporter, luminescence, 24 h; note: potency is the fitted concentration of half-maximal effect; % of control where 0% means no effect; nearly all actives have a fitted effect of over 45% in size
#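 p53-null H1299 cells stably carrying temperature-sensitive p53-A138V and a BP100-luciferase reporter were pinned with compounds (4-point, 1:5 series) and held 24 hrs at 37 deg C. Luminescence was read 10 min after detection reagent.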
# LDHA inh: inhibitors of human lactate dehydrogenase A. P00338. actives 0.15% (n = 480,000). activity change, % (values are at about 110 or 230 µM). AID 1347041. purified LDHA, NADH/diaphorase-resazurin fluorescence; active compounds read low; in the data active = activity change below about -30%; inconclusive = mostly about -25% to -30%;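 note: plate controls were DMSO wells for no effect and wells without enzyme for full effect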
#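 Enzyme activity of human lactate dehydrogenase 5 (2 nM; 0.06 mM NADH, 0.2 mM pyruvate, 5 min, RT) is measured via a resazurin/diaphorase fluorescence readout of residual NADH.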
# PTHR1 agonist: activates the human parathyroid hormone receptor PTHR1 | Q03431 | HEK293 GP2 PTHR1 cells, GloSensor cAMP luminescence, 1 h | Potency, µM (titrated, usually from 115 µM), for inactives: at the top dose activation, hits mostly activators | actives 0.075% (n = 410,000); note: potency is the fitted concentration of half-maximal effect; nearly all actives have a fitted effect of over 55% in size
# Target sequence (Q03431 whole entry, looked up): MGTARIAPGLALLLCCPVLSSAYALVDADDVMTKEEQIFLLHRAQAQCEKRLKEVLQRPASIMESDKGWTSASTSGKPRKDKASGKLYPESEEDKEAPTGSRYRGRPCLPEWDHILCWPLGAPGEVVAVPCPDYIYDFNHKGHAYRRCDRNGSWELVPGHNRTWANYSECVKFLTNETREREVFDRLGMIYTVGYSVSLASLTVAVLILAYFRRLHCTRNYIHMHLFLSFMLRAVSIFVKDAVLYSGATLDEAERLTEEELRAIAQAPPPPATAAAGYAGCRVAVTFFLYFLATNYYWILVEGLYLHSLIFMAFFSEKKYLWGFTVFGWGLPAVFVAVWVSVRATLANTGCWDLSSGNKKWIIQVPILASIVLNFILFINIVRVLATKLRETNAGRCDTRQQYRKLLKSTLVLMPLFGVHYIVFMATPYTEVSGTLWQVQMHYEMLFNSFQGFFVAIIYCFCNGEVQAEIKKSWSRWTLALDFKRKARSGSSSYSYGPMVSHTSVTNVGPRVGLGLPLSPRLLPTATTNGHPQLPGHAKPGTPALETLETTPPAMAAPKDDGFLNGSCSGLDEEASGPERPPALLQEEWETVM
#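 HEK-293-derived GP2 cells expressing PTHR1 and a GloSensor cAMP reporter, 3,000/well, plated overnight, given luciferin plus IBMX (each 0.5 mM as added) for 1 h at 37 °C, then compound for 1 h at 37 °C. Luminescence was read after 15 min at room temperature.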
# BRCA1 expr act: activators of BRCA1 expression | AID 624202 | Potency, µM (doses to about 46.1 µM), for the others: top-dose activation, actives largely listed as activators | actives 1.1% (n = 380,000) | MCF7-BRCA1-FFLuc reporter, luminescence, 48 h; response scale: scaled: vehicle 0%, 10 µM genistein 100%; note: potency is the fitted concentration of half-maximal effect; nearly all actives have a fitted effect of over 80% in size
#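 MCF7-BRCA1-FFLuc cells, 2000/well in phenol-red-free MEM, attached 2 h then treated 48 h at 37 C. Luciferase luminescence read 15 min after reagent; normalized to genistein maximum activation (10microM) and DMSO, concentration-response fitted.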
# * hit, by the source's call; i = inactive; ? = inconclusive; / = not tested or not shown; ! = a repeat was not active; [ ] = dose if it differs, or a comment. Most compounds without a hit are left out; they make up all but 1.1% or so of the library. Unless noted, calls come from the whole dose curve; as a rule, active = well fitted curve in the direction sought with a large enough effect; inconclusive = small, poorly fitted or top-dose-only effect, or another doubt; inactive = no such curve, though single readings can be large; an effect the other way counts as inactive or inconclusive.
SMILES,RGS4 inh,p53 reactivator,LDHA inh,PTHR1 agonist,BRCA1 expr act
O=C(COc1ccc(Br)cc1)N1CCN(Cc2ccncc2)CC1,-41.2%,-9.7%,-38.8*,-22.8%,-18.7%
O=C(Nc1cc[c]([Sb](=[O])([OH])[OH])cc1)c1ccccc1,/,/,?,/,51.7%
CN(C)c1ccc(N=Nc2ccccc2)cc1,/,/,-4.6,/,10µM*
CCOc1ccccc1N1C(=O)NC(=O)/C(=C/c2ccc3c4c(cccc24)CC3)C1=O,?,5.1%,-72.2*,-28.5%[57.5 µM],0.4%
Fc1ccc(C(OCCN2CCN(CCCc3ccccc3)CC2)c2ccc(F)cc2)cc1,37.7µM*!,/,1.2,-92.5%,-62.8%
O=c1oc2ccccc2c(O)c1C(c1ccccc1)c1c(O)c2ccccc2oc1=O,/,/,-10.0,/,/
Cc1ccc(S(=O)(=O)Oc2ccccc2C=C2C(=O)NC(=O)NC2=O)cc1,/,/,-11.0,-44.3%,40.3%
Cc1c(C=O)c(C)n(C(C)C)c1C,/,/,0.5,/,/
COc1ccc(C(C#N)C(C)=O)cc1 (stereo unspecified),/,/,11.0,/,/
Cc1ccc(NC(=O)c2ncn(CCCNCCN3CCOCC3)n2)cc1C,5.9%,/,-0.9,9.7%,11.3%
CCOc1ccc(N2C(=O)/C(=C/c3ccco3)C(=O)NC2=S)cc1,-106.5%,?,-36.9*,-36.4%,-28.8%
COc1ccc(NC(=O)N2CCC3(CC2)OCCO3)cc1OC,13.0%,9.4%,4.7,i,8.7%
C[C@]1(C(=O)O)CCC[C@]2(C)c3cc(O)ccc3CC[C@@H]12,1.06µM*,/,/,/,/
CCCC(=O)c1cn(Cc2ccc(C#N)cc2)c2ccccc12,/,/,0.0,/,/
CCCCNC(=O)NC(=O)CCl,/,/,7.9,/,/
Cc1nc2ccc(NC(=O)c3ccc(Cl)s3)cc2s1,-4.8%,?,-3.5,-24.7%,3.55µM*
NCC(O)c1cc(O)c(O)cc1F (stereo unspecified),18.9µM*!,-8.5%,-13.9,i,4.4%
CCOc1ccccc1N=C1SCCCN1C,-27.2%,-1.8%,-37.7*,i,-12.2%
Cc1cccc(OCC(=O)N2CCN(Cc3ccncc3)CC2)c1,-27.3%,4.9%,?,-23.4%[57.5 µM],13.4%
CC(C)(C)C(=O)c1cn(CC(=O)NCc2ccco2)c2ccccc12,-14.4%,7.4%,-17.0,-57.6%,5.62µM*
CCOP(=S)(OCC)c1ccc(N(C)C)cc1,-26.7%,10.7%,7.0,17.8µM*,14.1%
O=C1NC(=O)C(=Cc2ccccc2Oc2ccc(F)cc2)C(=O)N1,?,-0.6%,-40.2*,i,-20.7%
c1coc(CN2Cc3ccccc3-n3nncc3C2)c1,/,/,-31.6*,i,0.1%
Cc1nc2ccc(P(=O)(O)O)cc2s1,/,2.3%,/,/,/
[O]=[Sb]([OH])([OH])[c]1ccccc1,?,/,-38.3*,/,12.4%
SMILES,RGS4 inh,p53 reactivator,LDHA inh,PTHR1 agonist,BRCA1 expr act
COc1ccccc1CNCCc1c[nH]c2ccccc12,/,/,-3.4,/,/
Cc1ccc(N2CC(C(=O)OCC(=O)Nc3ccc(C#N)c(Cl)c3)CC2=O)cc1 (stereo unspecified),/,/,-3.6,/,/
CC(N)Cc1ccc(N(C)C)cc1 (stereo unspecified),/,/,-6.5,/,/
N#Cc1ccc(CN2CCC(c3c[nH]c4ccccc34)CC2)cc1,/,/,1.5,/,/
CN1C(=O)/C(=C\c2ccc(Br)s2)C(=O)NC1=S,-111.9%[56.9 µM],-10.5%,-13.2,-30.9%,-31.3%
CCN(CC)P(=O)(NC(=O)C(Cl)(Cl)Cl)N(CC)CC.[Cl-].[Cl-].[Cl-].[Nd+3],?,0.4%,-49.0*,i,-25.6%
CC1(C(=O)O)CCCC2(C)c3cc(O)ccc3CCC12 (stereo unspecified),37.0%,/,1.1,i,-2.4%
CC(C)N1CCN(Cc2c[nH]c3ccccc23)CC1,/,/,-1.3,/,/
Brc1c(NC2=NCCN2)ccc2nccnc12,18.9µM*,1.2%,15.2,/,4.9%
CN(C)c1ccc(CN2CCc3nc(N4CCN(c5ccccn5)CC4)ncc3C2)cc1,16.3%,/,6.7,-94.3%,/
CN(CCOc1ccc(C=C2C(=O)NC(=O)NC2=O)cc1)c1ccccn1,?,5.4%,-32.3*,-4.3%,?
O=C1NC(=S)NC(=O)C1=Cc1ccc(OCc2ccccc2)cc1,?,/,?,-25.3%,12.6µM*
Cc1ccc(NC(=O)OC(C)CNC(=O)Oc2cccc(C)c2)cc1 (stereo unspecified),22.8%,21.3%,-4.9,-27.5%,11.2µM*
COc1ccc(CN2CCN(C(=O)COc3ccc4ccccc4c3)CC2)cc1,/,/,-2.3,/,/
CC1=CC(=C2C(=O)NC(=O)NC2=O)C=C(C(F)(F)F)N1C(C)C,-17.0%,-1.5%,-1.3,28.2µM*,8.2%
O=C1NC(=S)NC(=O)C1=Cc1ccc(Br)s1,?,25.5%,-38.1*,-48.5%,-71.1%
N#CC(C#N)=Cc1ccc(O)c(O)c1,18.9µM*!,4.4%,-2.6,-40.8%,23.9%
Cc1ccc(CN(CCc2ccccc2)Cc2ccccc2)o1,/,/,2.8,/,/
c1ccc(CCCN2CCN(CCOC(c3ccccc3)c3ccccc3)CC2)cc1,1.1%[56.9 µM],/,3.0,-68.3%,-9.8%
c1ccc(CN2CCc3nc4ccccc4cc3C2)cc1,6.8%,?,-0.6,-41.4%,10µM*
CCOC(=O)c1sc(=NC(=O)c2ccc(C)c(C)c2)n(C)c1C,?,2.9%,-5.6,-38.4%,3.16µM*
CCc1ccc2[nH]c(C)c(CCN)c2c1,/,/,-2.1,/,/
CCOc1ccccc1CN1CCN(c2ccccc2)CC1,/,/,4.7,/,/
CCOc1ccc(N2C(=O)NC(=O)/C(=C\c3ccccc3[N+](=O)[O-])C2=O)cc1,?,7.5%,-52.7*,-32.4%,-5.6%
Cc1nn(CC(C)C)c(Cl)c1C(=O)NC1CCC(C)CC1 (stereo unspecified),17.3%,11.9%,-5.8,-16.3%,3.16µM*
SMILES,RGS4 inh,p53 reactivator,LDHA inh,PTHR1 agonist,BRCA1 expr act
CN(CC(=O)N1CCc2ccccc21)S(=O)(=O)c1cccs1,19.2%,?,-4.7,-9.6%,3.98µM*
COc1cccc(NC(=O)N2CCC3(CC2)OCCO3)c1,3.7%,?,1.5,-45.1%,11.2µM*
Cc1[nH]nc2c1C(c1ccc(-c3ccc(F)cc3)o1)SCC(=O)N2 (stereo unspecified),/,/,22.5,/,/
Cc1ccc(NC(=O)c2ncn(CC(=O)NCc3ccc4c(c3)OCO4)n2)cc1C,-0.7%,?,-13.5,-21.3%,11.2µM*
Cc1cc2c(C(C)C)c(O)c(O)c(C=O)c2c(O)c1-c1c(C)cc2c(C(C)C)c(O)c(O)c(C=O)c2c1O,4.22µM*,-11.7%,-13.8,/,-70.1%
O=[N+]([O-])/C=C\c1ccc2c(c1)OCO2,/,/,7.9,/,/
CN(C)c1ccc(P(=S)(N(C)C)N(C)C)cc1,-2.2%,-3.4%,-2.8,i,-8.5%
CN(C)c1ccc(NC(=O)Oc2ccccc2)cc1,?,?,11.6,-17.7%,-17.6%
Cc1ccc(-c2ccc(=O)n(CCC(=O)N3CCC4(CC3)OCCO4)n2)cc1,9.6%,10.8%,-1.8,?,11.2µM*
